Values joined by “and” are separate entries in the source; they are usually repeats but may differ in a detail not shown here. Identical values can stand only once. For part of these data: Potency and affinity values are given separately. Where a structure was tested more than once in an assay, its records may differ in their call. Active and inactive are the calls of the source.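 How the source made its calls, unless noted: active means thallium flux through the channel raised or lowered by more than 3 SD from vehicle-only wells, actives on both sides; inactive means the rest.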
Legend:
[1] = P. berghei load reduction in hepatocytes – cell-based, HepG2, luciferase luminescence, HepG2 viability, primary screen (AID 624349; in the data active means parasite load remaining mostly below about 12%, no sharp cut-off; inactive means mostly above about 10%;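 further: 100% = mean of DMSO negative control wells on the same plate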); conditions: P. berghei liver stage in HepG2, luciferase luminescence, concentration not given here; parasite load remaining: stronger effect = lower value; viability: measured here: HepG2 viability without parasites
[2] = signal quenchers or enhancers, Cy5 substrate/SSB – biochemical, NIH Clinical Collection, E. coli SSB, artefact control for HCV NS3 helicase inhibitor project (AID 743268; call rule not given here); conditions: Cy5-oligo bound E. coli SSB, fluorescence interference
[3] = modulation of C. elegans fzo-1 (AID 1259413; call rule not given here;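 further: fzo-1 mutant C. elegans worms in liquid wells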); conditions: C. elegans fzo-1 modulator screen, mean read-out; stronger effect = higher value
[4] = galactose survival enhancers in mitochondrial complex I cybrids – cell-based, galactose medium, ATP luminescence, primary screen (AID 1645843;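 active means z-score of at least 1.8 in each of two replicates, scored against plate mean and spread of sample wells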;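 further: positive z means more ATP and so rescue of galactose-driven cybrid death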); conditions: complex I mutant cybrid cells, 72 h, stronger effect = higher value
F380Y/beta1 = assay: BK channel mutant inhibitors and activators – cell-based, U2OS BacMam, thallium flux, beta subunits, selectivity assay, profiling panel (AID 1259406); conditions: U2OS BacMam BK variants, at 30 µM;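 further: initial slope of Thallos dye fluorescence rise after thallium is added; log ratio against the mean of 0.3% DMSO vehicle wells on the same plate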
F380Y/beta4 = assay: as above; conditions: U2OS BacMam BK variants, at 30 µM
R275C = assay: as above; conditions: U2OS BacMam BK variants, at 30 µM
R275C/beta1 = assay: as above; conditions: U2OS BacMam BK variants, at 30 µM
R275C/beta2Delta = assay: as above; conditions: U2OS BacMam BK variants, at 30 µM
R275C/beta4 = assay: as above; conditions: U2OS BacMam BK variants, at 30 µM
R275C/Slo1WT/beta2 = assay: as above; conditions: U2OS BacMam BK variants, at 30 µM
[5] = blockers of polyQ-driven CASP3 activation – cell-based (AID 1583); conditions: polyglutamine-induced caspase-3 activation, cell assay; stronger effect = higher value;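 tested at 10 µM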
[6] = yeast 75Q aggregation reduction – 75Q-TubU reporter (AID 1593); conditions: Yeast 75Q polyglutamine aggregation reporter
[7] = restoration of touch response, mutant HTT neurons – whole organism, C. elegans mechanosensory neurons, N-terminal huntingtin (AID 1599); conditions: C. elegans polyQ-huntingtin mechanosensory neurons, stronger effect = higher value
[8] = blockers of cytochrome c efflux from mitochondria – biochemical, purified mitochondria (AID 1603); conditions: stronger effect = lower value;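 further: mouse liver mitochondria challenged with calcium chloride; signal normalized to the plate average as 100%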
[9] = polyglutamine aggregate formation blockers (AID 1604); conditions: polyglutamine-induced protein aggregation inhibition assay; stronger effect = higher value; tested at 2.5 µM
[10] = glutamate transport activators, MN-1 cells, MN-1 cell line (AID 1612); conditions: MN-1 motor neuron cells, stronger effect = higher value;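 further: tested at 1 µM final; 0% = mean of DMSO vehicle wells on each plate; positive means more glutamate uptake than control and negative means less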
[11] = 75Q-TubH aggregate inhibition, S. cerevisiae, yeast (AID 1616); conditions: S. cerevisiae 75Q-TubH polyglutamine aggregation suppression; stronger effect = higher value
[12] = compounds altering viability of human ES cells (AID 493140; call rule not given here;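 further: cells exposed to compounds for four days before counting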); conditions: human embryonic stem cell survival screen; stronger effect = higher value

CCCCC1=NC2(CCCC2)C(=O)N1Cc1ccc(-c2ccccc2-c2nn[nH]n2)cc1
parasite load remaining [1]: 50.9% (inactive) and 54.9% (inactive) and 98.2% (inactive) | viability [1]: 86.5% and 93.9% and 73.1% | fluorescence ratio [2]: 1.06 (inactive) | mean signal [3]: 269 (inactive) | z-score [4]: 1.65 (inactive) | log fold change Tl+ flux (F380Y/beta1): 0.0995 (active) | log fold change Tl+ flux (F380Y/beta4): 0.0736 (inactive) | log fold change Tl+ flux (R275C): 0.00561 (inactive) | log fold change Tl+ flux (R275C/beta1): 0.109 (active) | log fold change Tl+ flux (R275C/beta2Delta): 0.104 (active) | log fold change Tl+ flux (R275C/beta4): 0.051 (inactive) | log fold change Tl+ flux (R275C/Slo1WT/beta2): 0.0476 (inactive)

Cn1c(=O)c2[nH]cnc2n(C)c1=O
inhibition [5]: 9.69% | score [6]: 1.11 | rescue above control [7]: 1.91 | cytochrome c release ratio [8]: 0.95 | inhibition of aggregation [9]: 68.2% | glutamate uptake change [10]: -19.2% | aggregation suppression score [11]: 0.779 | survival [12]: 4.08 (inactive) and 2.17 (inactive) | mean signal [3]: 256 (inactive) | z-score [4]: 0.425 (inactive) and 0.475 (inactive) and 0.2 (inactive) | log fold change Tl+ flux (F380Y/beta1): 0.00494 (inactive) | log fold change Tl+ flux (F380Y/beta4): -0.00644 (inactive) | log fold change Tl+ flux (R275C): 0.000907 (inactive) | log fold change Tl+ flux (R275C/beta1): 0.0503 (inactive) | log fold change Tl+ flux (R275C/beta2Delta): -0.00245 (inactive) | log fold change Tl+ flux (R275C/beta4): 0.0294 (inactive) | log fold change Tl+ flux (R275C/Slo1WT/beta2): 0.0554 (inactive)

C[C@H]1C[C@@H]2[C@H]([C@@H](O)C[C@@]3(C)[C@H]2CC[C@]3(O)C(=O)CO)[C@@]2(C)C=CC(=O)C=C12
survival [12]: 11.9 (inactive) | fluorescence ratio [2]: 1.07 (inactive) | mean signal [3]: 290 (inactive) | z-score [4]: -0.075 (inactive) and 0.335 (inactive) | log fold change Tl+ flux (F380Y/beta1): 0.0255 (inactive) | log fold change Tl+ flux (F380Y/beta4): -0.0167 (inactive) | log fold change Tl+ flux (R275C): -0.0399 (inactive) | log fold change Tl+ flux (R275C/beta1): -0.0807 (inactive) | log fold change Tl+ flux (R275C/beta2Delta): 0.0437 (inactive) | log fold change Tl+ flux (R275C/beta4): -0.00754 (inactive) | log fold change Tl+ flux (R275C/Slo1WT/beta2): 0.0152 (inactive)

COc1ccc2cc(CCC(C)=O)ccc2c1
inhibition [5]: 10.1% | score [6]: 0.11 | cytochrome c release ratio [8]: 0.7 | inhibition of aggregation [9]: 91.3% | glutamate uptake change [10]: 13.8% | aggregation suppression score [11]: 0.329 | survival [12]: 4.83 (inactive) | fluorescence ratio [2]: 0.1 (active) | mean signal [3]: 213 (inactive) | z-score [4]: 0.395 (inactive) and 0.51 (inactive) | log fold change Tl+ flux (F380Y/beta1): -0.0534 (inactive) | log fold change Tl+ flux (F380Y/beta4): -0.162 (active) | log fold change Tl+ flux (R275C): -0.0871 (active) | log fold change Tl+ flux (R275C/beta1): -0.284 (active) | log fold change Tl+ flux (R275C/beta2Delta): -0.233 (active) | log fold change Tl+ flux (R275C/beta4): -0.216 (active) | log fold change Tl+ flux (R275C/Slo1WT/beta2): -0.0751 (inactive)

CC1=C(C(=O)O)N2C(=O)[C@@H](NC(=O)[C@H](N)c3ccccc3)[C@H]2SC1
survival [12]: 10.4 (inactive) | parasite load remaining [1]: 125% (inactive) and 69.1% (inactive) and 137% (inactive) | viability [1]: 119% and 79.9% and 115% | fluorescence ratio [2]: 1.01 (inactive) | mean signal [3]: 265 (inactive) | log fold change Tl+ flux (F380Y/beta1): -0.0395 (inactive) | log fold change Tl+ flux (F380Y/beta4): -0.0677 (inactive) | log fold change Tl+ flux (R275C): -0.0778 (inactive) | log fold change Tl+ flux (R275C/beta1): -0.0268 (inactive) | log fold change Tl+ flux (R275C/beta2Delta): -0.026 (inactive) | log fold change Tl+ flux (R275C/beta4): -0.0153 (inactive) | log fold change Tl+ flux (R275C/Slo1WT/beta2): -0.0484 (inactive)

O[C@@H](c1cc(C(F)(F)F)nc2c(C(F)(F)F)cccc12)[C@H]1CCCCN1
parasite load remaining [1]: -2.37% (inactive) | viability [1]: 0.505% | fluorescence ratio [2]: 1.04 (inactive) | mean signal [3]: 213 (inactive) | z-score [4]: -1.5 (inactive) | log fold change Tl+ flux (F380Y/beta1): 0.529 (active) | log fold change Tl+ flux (F380Y/beta4): 0.648 (active) | log fold change Tl+ flux (R275C): 0.256 (active) | log fold change Tl+ flux (R275C/beta1): 0.641 (active) | log fold change Tl+ flux (R275C/beta2Delta): 0.366 (active) | log fold change Tl+ flux (R275C/beta4): 0.803 (active) | log fold change Tl+ flux (R275C/Slo1WT/beta2): 0.107 (inactive)

CN(C)c1ccc(O)c2c1C[C@H]1C[C@H]3[C@H](N(C)C)C(=O)C(C(N)=O)=C(O)[C@@]3(O)C(=O)C1=C2O
inhibition [5]: -8.86% | score [6]: 0.98 | rescue above control [7]: 0 | cytochrome c release ratio [8]: 0.25 | inhibition of aggregation [9]: 88.9% | glutamate uptake change [10]: 5.89% | aggregation suppression score [11]: 0.425 | survival [12]: 9.58 (inactive) | fluorescence ratio [2]: 0.97 (inactive) | z-score [4]: -1.26 (inactive) and 2.96 (active) | log fold change Tl+ flux (F380Y/beta1): 0.00506 (inactive) | log fold change Tl+ flux (F380Y/beta4): 0.0112 (inactive) | log fold change Tl+ flux (R275C): -0.0348 (inactive) | log fold change Tl+ flux (R275C/beta1): -0.00562 (inactive) | log fold change Tl+ flux (R275C/beta2Delta): -0.0532 (inactive) | log fold change Tl+ flux (R275C/beta4): -0.0291 (inactive) | log fold change Tl+ flux (R275C/Slo1WT/beta2): -0.0415 (inactive)

C[C@@H]1O[C@@H](OC[C@H]2O[C@@H](Oc3c(-c4ccc(O)c(O)c4)oc4cc(O)cc(O)c4c3=O)[C@H](O)[C@@H](O)[C@@H]2O)[C@H](O)[C@H](O)[C@H]1O
inhibition [5]: 3.3% | score [6]: 1.12 | rescue above control [7]: 13.8 | cytochrome c release ratio [8]: 1.08 | inhibition of aggregation [9]: 48.6% | glutamate uptake change [10]: 32.8% | aggregation suppression score [11]: 0.985 | parasite load remaining [1]: 117% (inactive) | viability [1]: 84.5% | fluorescence ratio [2]: 0.95 (inactive) | mean signal [3]: 242 (inactive) | log fold change Tl+ flux (F380Y/beta1): 0.04 (inactive) | log fold change Tl+ flux (F380Y/beta4): -0.0248 (inactive) | log fold change Tl+ flux (R275C): 0.0426 (inactive) | log fold change Tl+ flux (R275C/beta1): -0.0081 (inactive) | log fold change Tl+ flux (R275C/beta2Delta): 0.00535 (inactive) | log fold change Tl+ flux (R275C/beta4): -0.00112 (inactive) | log fold change Tl+ flux (R275C/Slo1WT/beta2): 0.0255 (inactive)

C[C@]12C=CC(=O)C=C1CC[C@@H]1[C@@H]2C(=O)C[C@@]2(C)[C@H]1CC[C@]2(O)C(=O)CO
survival [12]: 15.9 (inactive) | fluorescence ratio [2]: 0.107 (active) | z-score [4]: 0.315 (inactive) and 0.45 (inactive) | log fold change Tl+ flux (F380Y/beta1): 0.00863 (inactive) | log fold change Tl+ flux (F380Y/beta4): 0.000343 (inactive) | log fold change Tl+ flux (R275C): -0.0236 (inactive) | log fold change Tl+ flux (R275C/beta1): -0.0318 (inactive) | log fold change Tl+ flux (R275C/beta2Delta): 0.028 (inactive) | log fold change Tl+ flux (R275C/beta4): -0.00291 (inactive) | log fold change Tl+ flux (R275C/Slo1WT/beta2): -0.00226 (inactive)

Cc1cccc(CN2CCN(C(c3ccccc3)c3ccc(Cl)cc3)CC2)c1 (centres undefined)
inhibition [5]: 7.71% | score [6]: 1.9 | rescue above control [7]: 1.73 | cytochrome c release ratio [8]: 0.33 | inhibition of aggregation [9]: 63.4% | glutamate uptake change [10]: 17.6% | aggregation suppression score [11]: 1.86 | survival [12]: 3.33 (inactive) | fluorescence ratio [2]: 0.1 (active) | mean signal [3]: 222 (inactive) | z-score [4]: -1.5 (inactive) | log fold change Tl+ flux (F380Y/beta1): -0.208 (active) | log fold change Tl+ flux (F380Y/beta4): -0.141 (active) | log fold change Tl+ flux (R275C): 0.00971 (inactive) | log fold change Tl+ flux (R275C/beta1): -0.0498 (inactive) | log fold change Tl+ flux (R275C/beta2Delta): 0.0052 (inactive) | log fold change Tl+ flux (R275C/beta4): -0.091 (inactive) | log fold change Tl+ flux (R275C/Slo1WT/beta2): -0.00698 (inactive)
